Source: PubChem BioAssay (EPA / NIEHS)
Active and inactive are the calls of the source. How the source made its calls: active means hit-call score of the fitted dose curve at least 0.9, where 1 is the maximum; inactive means score below 0.9.

Test: APR_HepG2_NuclearSize_1hr: Apredica 1-hour HepG2 Assay for Nuclear Size (AID 2282670)
Conditions: high-content imaging, actives raise or lower the signal
Procedure: APR_HepG2_1hr is a cell-based, multiplexed-readout assay that uses HepG2, a human liver cell line, with measurements taken at 1 hour after chemical dosing in a 384-well plate.APR_HepG2_NuclearSize_1hr is one of 10 assay component(s) measured or calculated from the APR_HepG2_1hr assay. It is designed to make measurements of cell phenotype, a form of morphology reporter, as detected with fluorescence intensity signals by HCS Fluorescent Imaging technology.Data from the assay component APR_HepG2_NuclearSize_1hr was analyzed into 1 assay endpoint. This assay endpoint, APR_HepG2_NuclearSize_1hr, was analyzed with bidirectional fitting relative to DMSO as the negative control and baseline of activity. Using a type of morphology reporter, measures of all nuclear dna for gain or loss-of-signal activity can be used to understand the signaling at the nuclear-level. Furthermore, this assay endpoint can be referred to as a primary readout, because this assay has produced multiple assay endpoints where this one serves a signaling function. To generalize the intended target to other relatable targets, this assay endpoint is annotated to the cell morphology intended target family, where the subfamily is organelle conformation.
Cells were treated with dimethyl sulfoxide (DMSO) as a solvent control at a final concentration of 0.5% v/v or with compounds in DMSO with a resulting final DMSO concentration of 0.5% v/v. Compound treatment was done at concentrations of 0.39, 0.78, 1.56, 3.12, 6.24, 12.5, 25, 50, 100, and 200 uM in duplicate on each plate. Cells were treated with compounds for 1, 24, or 72 hr. Carbonyl […] m-chloro-phenylhydrazone (CCCP) and taxol were used as positive controls for mitochondrial function and cytoskeletal stability, respectively; DMSO served as the negative control for this experiment. Cells were fixed by the direct addition of 50 uL formaldehyde in Hank's Balanced Salt Solution (HBSS) to a final concentration of 3.7%. After incubation in the fixation medium for 30 min at room temperature (293-298 K), cells were rinsed twice with HBSS and treated with cell permeabilization buffer (16 uL of 0.5% Triton X-100) for 10 min at room temperature (293-298 K) before labeling. For mitochondrial membrane potential and mitochondrial measurements, pre-fixed cells were incubated with 50 uL of MitoTracker Red CMXRos (Invitrogen) at a concentration of 250 nM for 30 min before fixation. In the remaining cases, post-fixed cells were labeled by incubation with a multiplexed mixture of primary antibodies in HBSS for 60 min at room temperature (293-298 K) to detect immunoreactivity of c-Jun (1:500), phospho-histone H3 (1:100), phospho-histone H2A.x (1:200), p53 (1:400), alpha-tubulin (1:200) and Hoechst 33342 (2 ug/mL). Cells were labeled for multiplexed imaging on two separate plates: a) Hoechst 33342, MitoTracker Red, phospho-histone H3, and alpha-tubulin, and b) Hoechst 33342, phospho-histone H2A.x, and c-Jun. A final rinse with HBSS (50 uL) was performed before analysis. The primary and secondary antibodies for the proteins were phospho-histone H3 (rabbit anti-phospho-histone H3 and FITC-donkey anti-rabbit IgG), phospho-histone H2A.x (mouse anti-phospho-histone H2A.x and FITC-donkey anti-mouse IgG), c-Jun (rabbit anti-phospho-c-Jun and Cy3-donkey anti-rabbit IgG), p53 (sheep anti-p53 and Cy5-donkey anti-sheep IgG), alpha-tubulin (mouse anti-alpha-tubulin and Cy5-donkey anti-mouse IgG). These antibodies are available as the CellCiphr HepG2 assay kit (Millipore).Digital images of each well were captured using a Cellomics ArrayScan VTI (Thermo Scientific Cellomics) (0.8 NA objective, 0.63x optical coupler, and XF-93 filter set) at 20x magnification. The images were acquired using the autofocus feature of the ArrayScan instrument, which entails the following steps. First, the camera focuses on channel 1 (Hoechst 33342), where nuclei are identified. Second, a Z offset of 1 um is used for capturing mitochondria (MitoTracker Red). […]

For COC(=O)c1c(Cl)nn(C)c1S(=O)(=O)NC(=O)Nc1nc(OC)cc(OC)n1, which outcome is on record?
The outcome was “inactive”.

Which outcome does the source give for CCOC(=O)C(C)Oc1ccc(Oc2cnc3cc(Cl)ccc3n2)cc1 (stereo not given) here?
The outcome was “inactive”.

For CCCCC(CC)CN1C(=O)C2C3C=CC(C3)C2C1=O (stereo not given), which outcome is on record?
The outcome was “inactive”.

Which outcome does the source give for S=C([S-])NCCNC(=S)[S-].[Mn+2] here?
The outcome was “inactive”.

With Oc1ccc(C(c2ccc(O)cc2)C(Cl)(Cl)Cl)cc1 as the molecule, how does the outcome read?
The outcome was “inactive”.

Which outcome does the source give for CCCCC(CC)COC(=O)c1ccccc1C(=O)O (stereo not given) here?
The outcome was “inactive”.

With N#CSCSc1nc2ccccc2s1 as the molecule, how does the outcome read?
Its outcome is “inactive”.

For C=CCOC(Cn1ccnc1)c1ccc(Cl)cc1Cl (stereo not given), which outcome is on record?
Its outcome is “inactive”.

With COC(=O)c1ccccc1C(=O)O as the molecule, how does the outcome read?
Its outcome is “inactive”.

For COC(=O)c1ccc(I)cc1S(=O)(=O)NC(=O)Nc1nc(C)nc(OC)n1, which outcome is on record?
The outcome was “inactive”.

With CCCCOCCOCCOCc1cc2c(cc1CCC)OCO2 as the molecule, how does the outcome read?
Its outcome is “inactive”.

Which outcome does the source give for c1ccc2[nH]c(-c3cscn3)nc2c1 here?
The outcome was “inactive”.

With CCCN(CCC)c1c([N+](=O)[O-])cc(C(F)(F)F)c(N)c1[N+](=O)[O-] as the molecule, how does the outcome read?
Its outcome is “inactive”.

For COC(=O)c1ccc(CNS(C)(=O)=O)cc1S(=O)(=O)NC(=O)Nc1nc(OC)cc(OC)n1, which outcome is on record?
Its outcome is “inactive”.

For CCN(CC)C(=O)c1cccc(C)c1, which outcome is on record?
Its outcome is “inactive”.

For CCCOC(=O)NCCCN(C)C, which outcome is on record?
Its outcome is “inactive”.

Which outcome does the source give for CN(C)C(=O)Nc1ccc(Cl)c(Cl)c1 here?
Its outcome is “inactive”.

Which outcome does the source give for CCCCOC(=O)[C@@H](C)Oc1ccc(Oc2ccc(C(F)(F)F)cn2)cc1 here?
Its outcome is “inactive”.

For CCCCCCC(C)OC(=O)COc1nc(F)c(Cl)c(N)c1Cl (stereo not given), which outcome is on record?
Its outcome is “inactive”.

For C#CCOC(=O)[C@@H](C)Oc1ccc(Oc2ncc(Cl)cc2F)cc1, which outcome is on record?
The outcome was “inactive”.

For COc1nc(C)nc(NC(=O)NS(=O)(=O)c2ccccc2OCCCl)n1, which outcome is on record?
Its outcome is “inactive”.

For O=C(O)C1(C(=O)Nc2ccc(Cl)cc2Cl)CC1, which outcome is on record?
Its outcome is “inactive”.

With CCOC(=O)NCCOc1ccc(Oc2ccccc2)cc1 as the molecule, how does the outcome read?
The outcome was “inactive”.

For CCC(C)OC(=O)N1CCCCC1CCO (stereo not given), which outcome is on record?
Its outcome is “inactive”.

For COC(=O)c1ccccc1S(=O)(=O)NC(=O)Nc1nc(OC(F)F)cc(OC(F)F)n1, which outcome is on record?
Its outcome is “inactive”.

For CCCN(CCC)C(=O)SCC, which outcome is on record?
Its outcome is “inactive”.

For CCCCCOC(=O)COc1cc(N2C(=O)C3=C(CCCC3)C2=O)c(F)cc1Cl, which outcome is on record?
The outcome was “inactive”.

With O=C(Nc1ccc([N+](=O)[O-])cc1Cl)c1cc(Cl)ccc1O as the molecule, how does the outcome read?
Its outcome is “inactive”.

For COC(=O)c1cccc(C)c1S(=O)(=O)NC(=O)Nc1nc(OCC(F)(F)F)nc(N(C)C)n1, which outcome is on record?
Its outcome is “inactive”.

With COC(=O)CSc1cc(N=c2sc(=O)n3n2CCCC3)c(F)cc1Cl as the molecule, how does the outcome read?
The outcome was “inactive”.

Which outcome does the source give for CCC(O)=C1C(=O)CC(C(=O)O)CC1=O (stereo not given) here?
The outcome was “inactive”.

For CC(C)(C)[C@@H](O)[C@@H](Cc1ccc(Cl)cc1)n1cncn1, which outcome is on record?
The outcome was “inactive”.

Which outcome does the source give for CCOC(=O)[C@H](C)Oc1ccc(Oc2nc3ccc(Cl)cc3o2)cc1 here?
Its outcome is “inactive”.

For CCN(Cc1c(F)cccc1Cl)c1c([N+](=O)[O-])cc(C(F)(F)F)cc1[N+](=O)[O-], which outcome is on record?
The outcome was “inactive”.

With OB(O)O as the molecule, how does the outcome read?
The outcome was “inactive”.

With CCNc1nc(N)nc(Cl)n1 as the molecule, how does the outcome read?
Its outcome is “inactive”.

Which outcome does the source give for COc1c(Cl)ccc(Cl)c1C(=O)O here?
The outcome was “inactive”.

Which outcome does the source give for CCCCOC(=O)C(C)Oc1ccc(Oc2ccc(C(F)(F)F)cn2)cc1 (stereo not given) here?
Its outcome is “inactive”.

With CCSC(=O)N(CC(C)C)CC(C)C as the molecule, how does the outcome read?
The outcome was “inactive”.

Which outcome does the source give for CCOC(=O)COc1cc(-n2ncc(C(F)(F)F)c(C)c2=O)c(F)cc1Cl here?
The outcome was “inactive”.
